NPC1 prom act = activates the NPC1 promoter; Huh7 NPC1 promoter luciferase reporter, 24 h; Potency, µM (top dose mostly 9.22 µM), hits mostly activators; 320,000 tested, 2.4% active; note: nearly all actives have a fitted effect of over 60% in size
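NPC1 promoter–luciferase Huh7 cells; 24 h compound; luminescence.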
Rab9 promoter act = activates the Rab9 promoter; AID 485297; Huh7 Rab9 promoter-luciferase reporter, luminescence, 24 h; 320,000 tested, 2.8% active; Potency, µM (doses to about 9.22 µM), actives largely listed as activators; note: nearly all actives have a fitted effect of over 60% in size
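Using Huh7 cells stably transfected with Rab9 promoter–luciferase, compounds were incubated 24 h at 37 °C, 5% CO2; luciferase luminescence was read 10 min after reagent addition.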
FLuc modulator = firefly luciferase modulation, counter-screen for miR-21 project; P08659; purified FLuc, Km substrates, luminescence inhibition; Potency, µM (series often up to 57.5 µM), most hits filed as inhibitors; 360,000 tested, 6.9% active; note: nearly all actives have a fitted effect of over 55% in size
Target sequence (P08659 whole entry, looked up): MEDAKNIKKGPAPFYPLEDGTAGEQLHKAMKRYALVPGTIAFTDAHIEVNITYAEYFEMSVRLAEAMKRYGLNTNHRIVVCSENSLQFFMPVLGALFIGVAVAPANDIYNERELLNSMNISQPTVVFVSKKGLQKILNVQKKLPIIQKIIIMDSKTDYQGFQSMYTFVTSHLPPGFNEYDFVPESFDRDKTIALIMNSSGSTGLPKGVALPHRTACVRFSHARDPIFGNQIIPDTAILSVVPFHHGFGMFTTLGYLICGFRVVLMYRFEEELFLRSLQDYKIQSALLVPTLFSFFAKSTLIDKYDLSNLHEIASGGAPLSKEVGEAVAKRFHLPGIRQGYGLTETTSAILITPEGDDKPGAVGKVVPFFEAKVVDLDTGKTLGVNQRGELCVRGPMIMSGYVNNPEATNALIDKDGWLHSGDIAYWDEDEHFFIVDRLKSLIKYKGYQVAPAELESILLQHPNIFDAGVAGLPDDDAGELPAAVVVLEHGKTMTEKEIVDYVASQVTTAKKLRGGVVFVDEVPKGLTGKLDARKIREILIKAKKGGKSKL
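Biochemical qHTS of compounds, final roughly 60 µM downward over six points, against 10 nM purified firefly luciferase using Km concentrations of substrates (10 uM D-luciferin, 10 uM ATP) in Tris acetate pH 7.5 buffer; luminescence output.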
SMN2 splice up = SMN2 splice variant enhancement | HEK293 SMN2-luciferase splicing reporter, luminescence, 30-36 h | Potency, µM (series often up to 46.1 µM), actives largely listed as activators | 210,000 tested, 2.8% active; note: nearly all actives have a fitted effect of over 55% in size
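HEK293 cells carry an SMN2 minigene-luciferase reporter in which exon 7 inclusion puts luciferase in frame. Cells were seeded at 2000 cells/well, attached for 10-12 hours, then exposed to compounds for 30-36 hours at 37C before ONE-Glo luminescence.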
ELG1 genotox = induces genotoxicity in HEK293T cells with luciferase-tagged ELG1; HEK293T ELG1-luciferase reporter, luminescence, 16 h; Potency, µM (highest dose often 46 µM), usual class: activators; 330,000 tested, 1.3% active; AID 504466; note: nearly all actives have a fitted effect of over 60% in size
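16 hr compound incubation (37 °C, 5% CO2) of HEK293T cells carrying luciferase-tagged ELG1; luciferase then measured by ONE-Glo luminescence after 30 min at RT.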
ELG1 repair inh = blocks ELG1-dependent DNA repair in HEK293T cells; Potency, µM (titrated, usually from 46.1 µM), hits mostly inhibitors; HEK293T ELG1-luciferase reporter, luminescence, 16 h; DNA damage induced by 5-fluorouridine; 330,000 tested, 2.3% active; note: nearly all actives have a fitted effect of over 55% in size
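Overnight (16 hr) co-exposure of 2,000 cells/well to 5-fluorouridine and compound at 37 °C preceded detection. Luciferase was quantified via ONE-Glo luminescence; loss of signal denotes inhibition.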
Each line names hits and unclear results; the compound was inactive in the other large screens. This is a sample that favours compounds with a hit; in the whole collection about 9.2% have one here. Calls come from the whole dose curve; as a rule, active = well fitted curve in the direction sought with a large enough effect; inconclusive = small, poorly fitted or top-dose-only effect, or another doubt; inactive = no such curve, though single readings can be large; an effect the other way counts as inactive or inconclusive.

CSc1ccc(CCCCCCOC(=O)C(C)(C)C)cc1	ELG1 repair inh inconclusive (no result: SMN2 splice up)
O=C(Nc1nccc(-c2cccs2)n1)c1ccccc1Cl	ELG1 repair inh inconclusive
CCOc1ccc(NC(=O)c2ccc3nc(Cc4ccccc4)oc3c2)cc1	none (no result: NPC1 prom act, Rab9 promoter act, SMN2 splice up, ELG1 genotox, ELG1 repair inh)
CCCCn1cnc2c([nH]c3ccccc32)c1=O	FLuc modulator inconclusive, ELG1 repair inh inconclusive
Cc1ccc(OCC(=O)N(C)C2CCCCC2)c([N+](=O)[O-])n1	none (no result: NPC1 prom act, Rab9 promoter act, FLuc modulator, SMN2 splice up)
O=C(Nc1nc(-c2cccs2)cs1)c1ccc(S(=O)(=O)N2CCCC2)cc1	ELG1 repair inh 16.4µM (no result: SMN2 splice up)
Cn1c(=O)n(CCc2ccccc2)c(=O)c2c1nc1n2CCN1Cc1ccco1	ELG1 repair inh 21µM
CC(C)OCCCNC(=O)C(=O)Nc1ccc2nc3n(c(=O)c2c1)CCCCC3	none (no result: NPC1 prom act, Rab9 promoter act, ELG1 genotox, ELG1 repair inh)
CCN(C(=O)C(C)Sc1ccc(S(=O)(=O)N2CCOCC2)cn1)c1ccccc1 (stereo not given)	none (no result: SMN2 splice up)
CCOc1ccc(NC(=O)c2cnsn2)cc1	NPC1 prom act 1.41µM, Rab9 promoter act 0.562µM, FLuc modulator 6.01µM, SMN2 splice up inconclusive, ELG1 genotox 1.46µM, ELG1 repair inh inconclusive
CCCCOC(=O)c1[nH]c2c(c1C)C(=O)CC(c1cc(OC)c(OC)c(OC)c1)C2 (stereo not given)	ELG1 repair inh inconclusive
Cc1nc(-c2ccccc2)sc1C(=O)NN	none
CCc1ccc(S(=O)(=O)c2cn(CC)c3cc(N4CCCCC4)c(F)cc3c2=O)cc1	none (no result: NPC1 prom act, Rab9 promoter act, SMN2 splice up, ELG1 genotox, ELG1 repair inh)
O=C(NC1=NCCS1)c1csc2ccccc12	NPC1 prom act 2.2µM, Rab9 promoter act 1.6µM, SMN2 splice up 11µM, ELG1 genotox inconclusive, ELG1 repair inh inconclusive
CCN(C(=O)CSc1nc2ccccc2[nH]1)C1CCS(=O)(=O)C1 (stereo not given)	none (no result: NPC1 prom act, Rab9 promoter act, FLuc modulator, SMN2 splice up)
O=[N+]([O-])c1ccc(Cl)c(S(=O)(=O)Nc2cccc(-c3ccc(N4CCOCC4)nn3)c2)c1	NPC1 prom act inconclusive, Rab9 promoter act inconclusive, FLuc modulator 2.4µM, ELG1 genotox 10µM, ELG1 repair inh inconclusive (no result: SMN2 splice up)
CCOc1ccc(C2CC(=O)c3c([nH]c(C(=O)OC4CCCCCC4)c3C)C2)cc1 (stereo not given)	none (no result: NPC1 prom act, Rab9 promoter act, ELG1 genotox, ELG1 repair inh)
COc1ccc(-c2csc(NCc3ccco3)n2)cc1C	NPC1 prom act 3.16µM, Rab9 promoter act 3.98µM, FLuc modulator inconclusive, SMN2 splice up 31.6µM, ELG1 genotox inconclusive, ELG1 repair inh inconclusive
O=C(Cc1nnc(NC(=O)Nc2ccc(Cl)cc2)s1)NCc1ccccc1	none
CCc1ccccc1NC(=O)CSc1nnc(COc2ccccc2Cl)o1	FLuc modulator 16.9µM (no result: NPC1 prom act, Rab9 promoter act, ELG1 genotox, ELG1 repair inh)
Nc1ccc(C(=O)OCCCc2nc3cc4ccccc4cc3[nH]2)cc1	FLuc modulator 15µM, ELG1 repair inh inconclusive (no result: SMN2 splice up)
Cc1nn(-c2ccccc2)cc1C(=S)Nc1ccccc1	NPC1 prom act inconclusive, Rab9 promoter act inconclusive, FLuc modulator 12µM, ELG1 repair inh inconclusive
O=C(Nc1ccc(-c2nc3ccccc3[nH]2)cc1)c1ccc2c(c1)OCO2	Rab9 promoter act inconclusive, ELG1 repair inh inconclusive (no result: FLuc modulator)
Oc1ccc(-c2cc(-c3ccc(O)cc3)nc(-c3ccccc3)n2)cc1	none (no result: SMN2 splice up)
O=C(/C=C/c1ccc(N2CCCCC2)c([N+](=O)[O-])c1)c1ccc(O)cc1	NPC1 prom act inconclusive, Rab9 promoter act inconclusive, FLuc modulator 4.8µM, ELG1 genotox 21µM, ELG1 repair inh inconclusive
O=C(O)c1cn(-c2ccccc2)nc1-c1ccncc1	FLuc modulator inconclusive, SMN2 splice up inconclusive
O=C(NN1C(=O)/C(=C/c2ccc(O)c([N+](=O)[O-])c2)SC1=S)c1ccccc1Cl	FLuc modulator 17µM
COc1ccc(CNC(=O)C(C)n2nc(C)c3sc4ccccc4c3c2=O)cc1OC (stereo not given)	none (no result: NPC1 prom act, Rab9 promoter act, SMN2 splice up, ELG1 genotox, ELG1 repair inh)
COc1ccc(C(=O)NOCc2ccccc2)cc1	NPC1 prom act inconclusive, Rab9 promoter act inconclusive, FLuc modulator 1.9µM, ELG1 genotox inconclusive, ELG1 repair inh inconclusive (no result: SMN2 splice up)
